This passage reports binding signal and Kd results from paper PMC5913336, “True equilibrium measurement of transcription factor-DNA binding affinities using automated polarization microscopy”.

As a reminder, the Kd is the concentration at which binding is half-saturated.

For the first test, the target named is Kr (Drosophila melanogaster, UniProt P07247 220-332). The experiment in a line: FP; 20 mM Tris-acetate pH 7.0, 50 "nM" NaCl as printed (probably mM), 0.01% Tween 20, 0.1 mM DTT; conventional titration. Conditions: tags: N-GST (pGEX-6P-1, kept); dsDNA, one strand shown.
Sequence of Kr (P07247 220-332): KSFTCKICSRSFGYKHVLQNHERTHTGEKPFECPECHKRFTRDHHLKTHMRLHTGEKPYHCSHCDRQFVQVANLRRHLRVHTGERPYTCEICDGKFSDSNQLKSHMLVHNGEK
For the sequence TAGAGGGATTA, the binding signal was 1.67 Kd / Kd of best base at the position.

With TTGTGGGATTA, the binding signal was 3.61 Kd / Kd of best base at the position.

Regarding TTGAGGGTTTA, the binding signal is 9.26 Kd / Kd of best base at the position.

For TTGAGGGATTA, the Kd was approximately 0.2 nM.

With TTGAGGCATTA, the binding signal was 267 Kd / Kd of best base at the position.

Regarding TTGATGGATTA, the binding signal is 4.9 Kd / Kd of best base at the position.

On to GTGAGGGATTA, for which the binding signal was 1.3 Kd / Kd of best base at the position.

As for TTGAGGGATGA, the binding signal is 1.78 Kd / Kd of best base at the position.

TTGAGGTATTA: the binding signal was 13.8 Kd / Kd of best base at the position.

For the sequence TTCAGGGATTA, the binding signal is 4.61 Kd / Kd of best base at the position.

In the case of TTGAGGGATTG, the binding signal was 1.33 Kd / Kd of best base at the position.

Consider TTGGGGGATTA, for which the binding signal is 16.7 Kd / Kd of best base at the position.

As to TTGAGGGAGTA, the binding signal is 2.01 Kd / Kd of best base at the position.

With TGGAGGGATTA, the binding signal is 1.3 Kd / Kd of best base at the position.

For the sequence TTGAAGGATTA, the binding signal was 1.22 Kd / Kd of best base at the position.

With TTGAGGGATTT, the binding signal is 1.61 Kd / Kd of best base at the position.

CTGAGGGATTA: the binding signal is 1.7 Kd / Kd of best base at the position.

For the sequence TTGAGGGCTTA, the binding signal was 2.19 Kd / Kd of best base at the position.

On to TTGAGGAATTA, for which the binding signal is 2.59 Kd / Kd of best base at the position.

ATGAGGGATTA: the binding signal is 1.06 Kd / Kd of best base at the position.

For the sequence TTGAGGGATAA, the binding signal was 1.82 Kd / Kd of best base at the position.

With TTGAGGGATCA, the binding signal is 4.06 Kd / Kd of best base at the position.

Turning to TTTAGGGATTA, the binding signal is 4.08 Kd / Kd of best base at the position.

Turning to TTAAGGGATTA, the binding signal is 1.14 Kd / Kd of best base at the position.

For TTGCGGGATTA, the binding signal was 12.2 Kd / Kd of best base at the position.

As for TTGAGGGACTA, the binding signal is 3.27 Kd / Kd of best base at the position.

Regarding TCGAGGGATTA, the binding signal was 1.5 Kd / Kd of best base at the position.

Regarding TTGAGGGAATA, the binding signal is 4.25 Kd / Kd of best base at the position.

Regarding TTGAGTGATTA, the binding signal was 37.9 Kd / Kd of best base at the position.

Turning to TTGAGCGATTA, the binding signal was 27.9 Kd / Kd of best base at the position.

In the case of TTGAGAGATTA, the binding signal is 15.7 Kd / Kd of best base at the position.

Turning to TTGAGGGGTTA, the binding signal is 1.22 Kd / Kd of best base at the position.

On to TTGAGGGATTC, for which the binding signal is 2.58 Kd / Kd of best base at the position.

Regarding TTGACGGATTA, the binding signal was 2.29 Kd / Kd of best base at the position.

A further test concerns the target T1, Cad (Drosophila melanogaster, UniProt P09085 273-344).
T1 sequence: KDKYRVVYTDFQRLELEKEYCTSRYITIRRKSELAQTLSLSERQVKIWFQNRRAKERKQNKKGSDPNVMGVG
The test is described as above. The settings on record: tags: N-GST (pGEX-6P-1, kept); dsDNA, one strand shown.
For CACTATTTATA, the binding signal was 2.8 Kd / Kd of best base at the position.

As to CCCTTTTTATA, the binding signal is 1 Kd / Kd of best base at the position.

In the case of CACTTATTATA, the binding signal was 2.8 Kd / Kd of best base at the position.

Regarding CACTTTGTATA, the binding signal was 27.9 Kd / Kd of best base at the position.
